This note sets out measurements from PubChem BioAssay AID463173 (ICCB-Longwood Screening Facility, Harvard Medical School, 2010).

SMILES strings stand for the structures. The whole screen tested about 52,000 compounds, of which about 1,700 (3.3%) were called active. What follows is part of a selection rich in actives, with near analogues and random picks from the rest. A number with no mark means an inactive call. Rule as the data show it: active = survival mostly below about 52% (no sharp cut-off); inactive = mostly above about 56%.

The test system of the test is Wild type. As to the kind of experiment: S. aureus survival, RN4220 and DeltatarO strains – OD600, teichoic acid synthesis inhibitors, primary screen (AID 463173). The note with it: S. aureus RN4220 wild type/DeltatarO growth, OD600, 18 h, stronger effect = lower value, screened at 18.75 µg/mL (by protocol).
As for `Cc1ccc(CNC(=O)C2CCCCN2S(=O)(=O)c2ccc(F)cc2)cc1` (configuration not stated), the survival was 91%.
With `N#CC(C#N)C(CC(=O)c1ccccc1)c1ccc2c(c1)OCO2` (configuration not stated), the survival is 111%.
For the compound `COc1ccc(CCNS(=O)(=O)c2cc(-c3onc(C)c3C)ccc2OC)cc1OC`, the survival is -3% (active).
`CCCOc1ccc(C2C(=O)N(C3CCCCCC3)CC(=O)N2Cc2ccccc2OC)cc1OC` (configuration not stated): the survival is 87%.
Consider `CCN(C(=O)Cn1c(=O)oc2cc(Cl)ccc21)c1cccc(C(F)(F)F)c1`, for which the survival was 83%.
Consider `COc1ccc(-c2nc3ccccc3o2)cc1NC(=O)C(C)Oc1ccc(Cl)cc1Cl` (configuration not stated), for which the survival was 8% (active).
Regarding `CCc1cccc(NC(=O)CSc2nncn3c2cc2sccc23)c1`, the survival was 73%.
`O=C(NC1CCCCCC1)c1cc2c(Cl)nc3ccccc3c2s1`: the survival is 123%.
Take `CCc1ccc(NC(=O)c2cnc3sc(N4CCCC4)nn3c2=O)cc1`: the survival is 85%.
On to `Fc1ccc(-n2ncc3c(NC4CCCCCC4)ncnc32)cc1`, for which the survival was 76%.
In the case of `CCOc1ccc(CC(=O)NCCc2sc3nc(-c4ccc(F)cc4)nn3c2C)cc1`, the survival was 71%.
Take `COCCNC(=O)c1ccc2c(=O)n(CCc3ccccc3)c(SCC(=O)CC(=O)OC)nc2c1`: the survival was 78%.
The figure for `CCc1cccc(C)c1NC(=O)C(CC)Sc1nncn2c1cc1occc12` (configuration not stated) is 78%; for `CCOc1ccc(OCC)c(NS(=O)(=O)c2c(C(=O)N3CCC(C)CC3)c(C)n(C)c2C)c1` it is 0% (active); for `COc1ccc(-c2cc(C(=O)Oc3ccc(C)cc3)c3cc(C)ccc3n2)cc1` it is 22%.
For `CCc1ccc(CNC(=O)C2CCN(C(=O)c3ccc(-n4c(C)cc5ccccc54)s3)CC2)cc1`, the survival is 81%.
In the case of `Cc1cccn2c(=O)c3cc(C(=O)NC(C)C)n(C)c3nc12`, the survival was 82%.
For the compound `CN(C)CCn1c2c(c(SCC(=O)Nc3ccc(F)cc3F)nc1=O)CCC2`, the survival is 83%.
For the compound `Cc1ccc(C)c(NC(=O)C(Cc2ccccc2)n2cccc2)c1` (configuration not stated), the survival is 134%.
The figure for `COc1ccccc1NC(=O)c1cn(-c2ccccc2)nc1-c1ccccc1` is 81%; for `COCCCNc1ncnc2c1cnn2-c1ccc(F)cc1` it is 82%.
In the case of `COc1ccc2c(c1)c1c(c(=O)n(-c3ccc(F)c(Cl)c3)c(=O)n1Cc1cccc(C)c1)n2C`, the survival is 71%.
The figure for `COc1ccc(-c2cc(-c3ccccc3)nc(SCC(=O)Nc3ccccc3C)c2C#N)cc1` is 70%; for `Cc1ccc(Sc2c(C)nn(C(C)(C)C)c2OC(=O)C(C)(C)C)cc1` it is -8% (active).
On to `O=C(Nc1ccccc1)C(Cc1ccccc1)N1Cc2ccccc2C1=O` (configuration not stated), for which the survival is 90%.
For `Cc1ccc(C2=Nc3ccccc3N(CC(=O)Nc3ccccc3F)C(=O)C2)cc1C`, the survival is 83%.
On to `COc1ccc(C(=O)Nc2ccc(C(=O)OCc3cc(=O)n4nc(C5CC5)sc4n3)cc2)cc1`, for which the survival is -3% (active).
For `CCC(C(=O)NCc1cc(OC)ccc1OC)n1nc(C)c2sc3ccccc3c2c1=O` (configuration not stated) the value was 87%.
Turning to `O=C(CCSCc1ccc(Cl)cc1)NCCc1ccccc1`, the survival was -6% (active).
As for `COc1ccc(CCNc2nc3ccccc3c3nc(-c4cccc(C)c4)nn23)cc1OC`, the survival was 24%.
For `O=C(Nc1ccc(-c2nc3ccccc3s2)c(O)c1)c1ccc(Br)cc1`, the survival is 85%.
For the compound `CCCCc1ccc(NC(=O)c2ccc3c(c2)CCN3S(=O)(=O)CC)cc1`, the survival was 80%.
`CCSc1nc2sc3c(c2c(=O)n1-c1ccc(C)cc1)CCCC3`: the survival is 0% (active).
For `COc1cc(OC)c(NC(=O)c2c(C)oc3ncn(C)c(=O)c23)cc1Cl` the value was 88%; for `c1cc2c(cc1CNC1CCCC1)OCO2`, 104%.
Turning to `Cc1cccc(C(=O)Nc2ccc(OCc3cc(=O)n4ccc(C)cc4n3)cc2)c1`, the survival is 55%.
For the compound `CCc1cccc(NC(c2ccccc2)c2nnc(-c3ccccc3F)o2)c1` (configuration not stated), the survival was 1% (active).
With `COc1ccc(N2CCN(C(=O)CNS(=O)(=O)c3ccc(Br)s3)CC2)cc1`, the survival was 61%.
Consider `CC1Cc2ccccc2N1C(=O)c1cc2sccc2n1Cc1ccc(F)cc1` (configuration not stated), for which the survival was 119%.
Turning to `NC(=O)CSc1nnc(COc2ccccc2)n1C1CCCCC1`, the survival was 110%.
For `O=C1S/C(=C\c2ccccc2)C(=O)N1CN1CCOCC1` the value was 125%; for `O=C(CSc1nnnn1Cc1ccccc1)Nc1ccccc1`, 114%; for `CC(C)(C)OC(=O)N1CCC(c2c(C(=O)N3CCN(c4ncccn4)CC3)cnn2-c2cccc(F)c2)CC1`, 134%.
With `CC(C(=O)N1CCCCC1)N1CCC(N2CCCCC2)CC1` (configuration not stated), the survival is 93%.
As to `COc1ccc(-c2oc3ncn4nc(-c5cccc(C)c5)nc4c3c2-c2ccc(OC)cc2)cc1`, the survival was 68%.
For the compound `CCCC(=O)Nc1ccc(Cl)c(NC(=O)c2cccnc2Cl)c1`, the survival was 114%.
`COc1ccc(-c2n[nH]c3c2C(c2ccc(O)cc2)N(c2ccc(Br)cc2)C3=O)cc1` (configuration not stated): the survival was 11% (active).
For `Cc1cccc(CNC(=O)C2CCC(CNS(=O)(=O)c3ccc4c(c3)CCCC(=O)N4)CC2)c1` (configuration not stated) the value was 65%.
For the compound `CNC(=O)C1CCC(Cn2c(=O)c3sccc3n(CC(=O)N3CCCC3)c2=O)CC1` (configuration not stated), the survival is 77%.
For `Cc1cccn2c(Nc3ccccc3)c(-c3cccs3)nc12` the value was 85%; for `CN(CC(=O)NCc1ccc(Cl)cc1)S(=O)(=O)c1ccc2c(c1)c(=O)n(C)c(=O)n2C`, 81%; for `CCn1c2c(c(=O)n3ncc(C(=O)Nc4ccc(F)c(Cl)c4)c13)CN(Cc1ccc(OC)cc1)CC2`, -1% (active).
In the case of `O=C(Cn1c(=O)n(Cc2ccco2)c(=O)c2sc3ccccc3c21)Nc1ccc(F)cc1F`, the survival is 84%.
For `Cc1ccc(CNC(=O)CN2Cc3ccccc3C2=O)cc1` the value was 76%.
On to `CCOC(=O)Cn1c(=O)n(-c2ccccc2OC)c2nc(-c3ccccc3)nc(C(N)=O)c21`, for which the survival was -3% (active).
As for `Cn1c(COc2ccccc2C(C)(C)C)nc2ccccc21`, the survival is -17% (active).
For the compound `Cc1ccc2nc(-c3ccc(C)s3)c(Nc3ccc4c(c3)OCCO4)n2c1`, the survival is 83%.
Regarding `COC(=O)c1cc(-c2ccc(C)cc2)c2c(=O)n(C)c(=O)n(C)c2n1`, the survival was 105%.
Regarding `CCOc1ccc(NC(=O)CCCn2c(C)c3cnn(-c4ccccc4)c(=O)c3c2C)cc1`, the survival was 89%.
As to `CCN(CC)CCN(C(=O)c1ccco1)c1nc2ccc(Cl)cc2s1`, the survival was 87%.
For `O=C(Nc1cccc(C(=O)OCc2cc(=O)n3c4c(sc3n2)CCCC4)c1)c1cccc(Cl)c1`, the survival was 73%.
For `CCOC(=O)c1[nH]c2c(c1Cc1ccccc1OC)C(=O)CC(c1ccccc1)C2` (configuration not stated) the value was 126%; for `COC(=O)c1cc(S(=O)(=O)N2CCN(c3cc(Cl)ccc3C)CC2)c[nH]1`, 8% (active); for `Cc1ccc(NS(=O)(=O)c2ccc3[nH]c4c(c3c2)CCCCCC4)cc1`, 71%.
As for `COc1ccc(/C=C\C(=O)NC2CC(=O)N(c3ccccc3)C2)cc1OC` (configuration not stated), the survival was 134%.
As to `Cc1nc(-c2ccccc2)sc1-c1ccc(SCC(=O)Nc2cccc(C(F)(F)F)c2)nn1`, the survival was 67%.
`O=C(CSc1ccc(-c2ccc(F)cc2)nn1)N1CCOCC1`: the survival was 112%.
